Data as given in PubChem BioAssay (Tox21).
Values without a mark were called inactive. Records with an inconclusive call do not appear. Where a call stands in place of a potency, no number is given. Activity calls are given as the source filed them. The call rests on the fitted dose curve; in most records, active means well fitted curve in the direction sought with a large enough effect in the repeat runs; inconclusive means weak or mixed curves; inactive means no such curve, though single readings can be large; an effect the other way counts as inactive or inconclusive.

Assays:
[1] = Caspase-3/7 induction in HepG2 cells by small molecules, qHTS assay (AID 1346978); further: nearly all actives have a fitted effect of over 15% in size
Summary of the method: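 Wild-type HepG2 cells (2,000/well) were settled 5 h at 37 C, 5% CO2, then exposed to compounds in DMSO for 17 h. Caspase-3/7 activity was read by luminescence 30 min after adding Caspase-Glo 3/7 reagent at room temperature.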

[2] = Caspase-3/7 induction in CHO-K1 cells by small molecules, qHTS cell viability counter screen (AID 1346979); further: nearly all actives have a fitted effect of over 35% in size; further: potency means the concentration at half of the fitted maximal effect
Summary of the method: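 Cells (CHO-K1, wild type) are plated at 1,500 per well and incubated 5hr. Test compounds in DMSO are then pinned in, followed by 16hr at 37C and 5% CO2. Viability is read by CellTiter-Fluor fluorescence after 1hr.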

[3] = Caspase-3/7 induction in CHO-K1 cells by small molecules, qHTS assay (AID 1346980); further: nearly all actives have a fitted effect of over 15% in size
Summary of the method: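 Wild-type cells were seeded at 1,500 per well and settled 5 hr at 37 C, 5% CO2, then exposed to DMSO-dissolved compounds for 17 hr. Caspase-Glo 3/7 reagent was added, and luminescence was read after 30min at room temperature.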

[4] = molecular target: Nuclear receptor subfamily 1 group I member 2 (Homo sapiens) (UniProt O75469); experiment: Human pregnane X receptor (PXR) small molecule agonists, qHTS assay (AID 1346982); further: potency means the concentration at half of the fitted maximal effect; nearly all actives have a fitted effect of over 35% in size
Summary of the method: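 Luciferase signal from ONE-Glo (30 min, room temperature) measured activation of hPXR-driven CYP3A4 reporter expression in PXR-Luc HepG2 cells treated with compounds for 24 hr at 37 C.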

[5] = molecular target: Nuclear receptor subfamily 1 group I member 2 (Rattus norvegicus) (UniProt Q9R1A7); experiment: Rat pregnane X receptor (rPXR) activation by small molecules, qHTS assay (AID 1346983); settings: rPXR luciferase reporter cells, One-Glo luminescence, 24 h; max activation: stronger effect = higher value; further: nearly all actives have a fitted effect of over 20% in size; further: potency means the concentration at half of the fitted maximal effect
Summary of the method: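 Cell-based rPXR luciferase reporter assay, 2,000 cells per well, rested 5hr at 37 C before compound addition in DMSO, then 24 hr at 37 C. One-Glo reagent was added and luminescence read after 30 min at room temperature.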

[6] = molecular target: Nuclear receptor subfamily 1 group I member 2 (Homo sapiens) (UniProt O75469); experiment: CYP3A4 induction through human pregnane X receptor (PXR) by small molecules, qHTS assay (AID 1346984); further: nearly all actives have a fitted effect of over 40% in size
Summary of the method: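 Luminescence readout: luciferase signal after One-Glo (30 min, room temperature), following 3 h at 37C with 3uM final Luciferin-IPA P450 substrate. Cells were DPX-2 (HepG2, PXR/CYP3A4-luc co-transfected) dosed for 24 h.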

[7] = molecular target: Nuclear receptor subfamily 1 group I member 2 (Homo sapiens) (UniProt O75469); experiment: Human pregnane X receptor (PXR) activation by small molecules, qHTS assay (AID 1346985); further: nearly all actives have a fitted effect of over 40% in size; further: potency means the concentration at half of the fitted maximal effect
Summary of the method: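 DPX-2 cells (HepG2 co-transfected with a PXR response element and a CYP3A4-promoter luciferase construct) were seeded at 2,000 per well, rested 5 hr at 37C, then exposed to DMSO-dissolved compounds for 24 hr. Activation was read as luciferase luminescence.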

[8] = molecular target: Cytochrome P450 2D6 (Homo sapiens) (UniProt P10635); experiment: Cytochrome P450 Family 2 Subfamily D Member 6 (CYP2D6) small molecule antagonists: luciferase reporter qHTS assay (AID 1671196); further: potency means the concentration at half of the fitted maximal effect; nearly all actives have a fitted effect of over 50% in size
Summary of the method: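 Read-out is luminescence from luciferin formed by CYP2D6 turnover of a proluciferin substrate, recorded as relative luminescence units. Reactions ran 1 h at room temperature after NADPH regeneration solution was added.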

[9] = Caspase-3/7 induction in HepG2 cells by small molecules, qHTS cell viability counter screen (AID 1346981); further: nearly all actives have a fitted effect of over 30% in size; further: potency means the concentration at half of the fitted maximal effect
Summary of the method: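 HepG2, WT, 2,000 cells/well; 5 hr pre-incubation 37 C/5% CO2; compound pin-transferred from DMSO; 16 hr exposure; CellTiter-Fluor, 1 hr; fluorescence read.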

Chain of Nuclear receptor subfamily 1 group I member 2 (Homo sapiens) (O75469 whole entry, looked up): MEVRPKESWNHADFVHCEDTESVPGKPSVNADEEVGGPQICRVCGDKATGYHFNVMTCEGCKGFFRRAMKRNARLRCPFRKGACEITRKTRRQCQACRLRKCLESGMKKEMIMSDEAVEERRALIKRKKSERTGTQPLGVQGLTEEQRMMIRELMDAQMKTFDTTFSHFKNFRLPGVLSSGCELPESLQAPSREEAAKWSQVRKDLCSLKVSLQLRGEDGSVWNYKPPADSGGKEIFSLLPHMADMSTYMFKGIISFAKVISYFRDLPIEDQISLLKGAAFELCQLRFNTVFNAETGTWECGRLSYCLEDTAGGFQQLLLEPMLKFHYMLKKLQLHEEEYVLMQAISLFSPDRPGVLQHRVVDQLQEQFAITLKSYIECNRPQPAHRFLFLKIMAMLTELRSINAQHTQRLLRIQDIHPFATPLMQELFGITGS
Chain of Nuclear receptor subfamily 1 group I member 2 (Rattus norvegicus) (Q9R1A7 whole entry, looked up): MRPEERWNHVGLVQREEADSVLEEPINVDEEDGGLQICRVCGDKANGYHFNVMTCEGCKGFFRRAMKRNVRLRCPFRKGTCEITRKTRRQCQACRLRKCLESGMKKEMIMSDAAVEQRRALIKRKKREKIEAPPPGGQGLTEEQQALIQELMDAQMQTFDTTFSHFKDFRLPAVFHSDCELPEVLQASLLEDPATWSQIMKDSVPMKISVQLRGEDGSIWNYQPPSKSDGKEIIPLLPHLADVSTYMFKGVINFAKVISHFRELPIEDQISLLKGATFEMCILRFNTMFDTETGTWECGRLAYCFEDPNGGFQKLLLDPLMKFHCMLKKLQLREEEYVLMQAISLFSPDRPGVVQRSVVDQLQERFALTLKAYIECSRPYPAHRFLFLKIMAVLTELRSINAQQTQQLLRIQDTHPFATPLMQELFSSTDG
Chain of Cytochrome P450 2D6 (Homo sapiens) (P10635 whole entry, looked up): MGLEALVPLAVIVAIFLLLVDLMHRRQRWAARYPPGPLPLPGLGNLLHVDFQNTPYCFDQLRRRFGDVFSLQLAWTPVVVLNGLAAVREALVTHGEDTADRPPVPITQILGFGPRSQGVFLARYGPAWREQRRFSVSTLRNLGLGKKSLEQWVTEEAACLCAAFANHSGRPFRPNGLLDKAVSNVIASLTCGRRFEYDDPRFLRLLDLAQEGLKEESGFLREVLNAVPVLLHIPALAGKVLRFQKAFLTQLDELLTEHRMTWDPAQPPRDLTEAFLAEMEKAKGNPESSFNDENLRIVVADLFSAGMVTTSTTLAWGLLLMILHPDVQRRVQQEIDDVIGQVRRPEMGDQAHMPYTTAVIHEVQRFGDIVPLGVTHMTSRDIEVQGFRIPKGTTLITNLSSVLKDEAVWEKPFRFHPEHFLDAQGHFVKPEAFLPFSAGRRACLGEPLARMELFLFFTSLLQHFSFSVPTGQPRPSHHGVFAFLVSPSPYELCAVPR

**Q.** With `CN(C)CCN(Cc1ccccc1)c1ccccn1` as the molecule, how does the Potency [1] read?
**A.** inactive

**Q.** What about the Potency [2] of the same molecule?
**A.** inactive

**Q.** What about the Potency [3] of the same molecule?
**A.** inactive

**Q.** What about the Potency [4] of the same molecule?
**A.** 6.68 µM (active)

**Q.** And the max activation [5]?
**A.** 2.98%

**Q.** And the Potency [6]?
**A.** inactive

**Q.** What about the Potency [7] of the same molecule?
**A.** inactive

**Q.** What about the Potency [8] of the same molecule?
**A.** 0.219 µM (active)

**Q.** With `CCCCCCCCCCCCN1CCCCCC1=O` as the molecule, how does the Potency [1] read?
**A.** inactive

**Q.** And the Potency [2]?
**A.** inactive

**Q.** And the Potency [3]?
**A.** inactive

**Q.** And the Potency [9]?
**A.** inactive

**Q.** What about the Potency [4] of the same molecule?
**A.** 21.7 µM (active)

**Q.** Which Potency [1] does the source give for `COc1cc2c(cc1OC)C(C(C(=O)N(CCc1ccc(OC)c(OC)c1OC)CCc1ccc(OC)c(OC)c1OC)c1ccccc1)=NCC2` (stereo unspecified) here?
**A.** inactive

**Q.** And the Potency [2]?
**A.** 26.6 µM (active)

**Q.** What about the Potency [3] of the same molecule?
**A.** inactive

**Q.** What about the Potency [9] of the same molecule?
**A.** 26.6 µM (active)

**Q.** What about the Potency [4] of the same molecule?
**A.** 2.66 µM (active)

**Q.** What about the Potency [5] of the same molecule?
**A.** 2.51 µM (active)

**Q.** And the Potency [6]?
**A.** inactive

**Q.** And the Potency [7]?
**A.** 7.94 µM (active)

**Q.** And the Potency [8]?
**A.** 5.49 µM (active)

**Q.** With `CCOC(=O)NCCOc1ccc(Oc2ccccc2)cc1` as the molecule, how does the Potency [1] read?
**A.** inactive

**Q.** And the Potency [3]?
**A.** inactive

**Q.** And the Potency [4]?
**A.** 21.7 µM (active)

**Q.** And the Potency [8]?
**A.** 35.6 µM (active)

**Q.** With `COc1cc2nc(N(C)CCCNC(=O)C3CCCO3)nc(N)c2cc1OC` (stereo unspecified) as the molecule, how does the Potency [1] read?
**A.** inactive

**Q.** And the Potency [2]?
**A.** 21.1 µM (active)

**Q.** What about the Potency [3] of the same molecule?
**A.** inactive

**Q.** And the Potency [9]?
**A.** inactive

**Q.** What about the max activation [5] of the same molecule?
**A.** -4.32%

**Q.** And the Potency [6]?
**A.** inactive

**Q.** And the Potency [7]?
**A.** inactive

**Q.** For `C=C1C(=C/C=C2\CCC[C@]3(C)[C@@H]([C@H](C)/C=C/[C@@H](O)C4CC4)CC[C@@H]23)C[C@@H](O)C[C@@H]1O`, which Potency [1] is on record?
**A.** inactive

**Q.** And the Potency [2]?
**A.** 18.8 µM (active)

**Q.** What about the Potency [3] of the same molecule?
**A.** inactive

**Q.** What about the Potency [4] of the same molecule?
**A.** 16.8 µM (active)

**Q.** What about the max activation [5] of the same molecule?
**A.** 5.08%

**Q.** What about the Potency [6] of the same molecule?
**A.** inactive

**Q.** And the Potency [7]?
**A.** inactive

**Q.** Which results are given for `CCCCC`?
**A.** Potency [1]: inactive; Potency [2]: inactive; Potency [3]: inactive; Potency [4]: 53.6 µM (active); max activation [5]: -1.52%; Potency [6]: inactive; Potency [7]: inactive

**Q.** With `CN(C)c1ccc(C(c2ccccc2)c2ccc(N(C)C)cc2)cc1` as the molecule, how does the Potency [1] read?
**A.** inactive

**Q.** What about the Potency [2] of the same molecule?
**A.** 1.09 µM (active)

**Q.** What about the Potency [3] of the same molecule?
**A.** inactive

**Q.** What about the Potency [4] of the same molecule?
**A.** 21.7 µM (active)

**Q.** What about the Potency [8] of the same molecule?
**A.** 31.7 µM (active)

**Q.** Which Potency [1] does the source give for `c1ccc(C(O[C@H]2CCCN(CCc3ccc4c(c3)OCO4)C2)c2ccccc2)cc1` here?
**A.** inactive

**Q.** What about the Potency [2] of the same molecule?
**A.** inactive

**Q.** And the Potency [3]?
**A.** inactive

**Q.** And the Potency [8]?
**A.** 2.45 µM (active)
